Among the data in PubChem BioAssay (Tox21) are Potency values, retold here.

Structures are written as SMILES. Values joined by “and” are separate entries in the source; they are usually repeats but may differ in a detail not shown here. Equal entries are not always repeated. Records with an inconclusive call do not appear. Some compounds were tested as several samples or in several runs, with calls that do not always agree. Active and inactive are the calls of the source. Unless noted, the call rests on the fitted dose curve.

A short description of test [1]: Nuclear factor erythroid 2-related factor 2/antioxidant responsive element (Nrf2/ARE) small molecule agonists: qHTS cell viability counter screen in human keratinocytes (AID 1919968; active means well fitted curve in the direction sought with a large enough effect in the repeat runs; an effect the other way counts as inactive or inconclusive; further: nearly all actives have a fitted effect of over 55% in size; further: potency means the concentration at half of the fitted maximal effect). A digest of the protocol:
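Viability counter-screen: KeratinoSens reporter cells, DMSO-delivered compounds, 23 h at 37 C, CellTiter-Fluor fluorescence.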
For orientation: Quantitative high-throughput screening tests each substance at several concentrations.

In test [2] the target is Gonadotropin-releasing hormone receptor (Homo sapiens) (UniProt P30968). Nature of the test: Human gonadotropin-releasing hormone receptor (GnRHR) small molecule agonists, calcium flux assay in GnRHR-HEK293 cells (AID 1920063). Further: nearly all actives have a fitted effect of over 35% in size. The method, boiled down: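 Tox21-format agonist screen using human GnRHR-expressing HEK293 cells and a fluorescent calcium dye; kinetic 3-min fluorescence reading after compound addition, 15-point concentration series run in triplicate.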
In general terms: Calcium flux is commonly read through the fluorescence of an indicator in the cells.

For test [3], the target named is KiSS-1 receptor (Homo sapiens) (UniProt Q969F8). Briefly: Human kisspeptin (KISS1R) small molecule agonists, calcium flux assay in KISS1R-HEK293 cells (AID 1920064; active means well fitted curve in the direction sought with a large enough effect in the repeat runs; an effect the other way counts as inactive or inconclusive). The method, boiled down:
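Intracellular calcium mobilization in KISS1R-HEK293 cells was recorded by fluorescence (Ex/Em 480/540) for 3 min following compound addition to cells pre-loaded 1 h with calcium dye.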

Test [4] can be described thus: G protein-coupled receptor (GPCR) small molecule agonists, calcium flux assay: HEK293 wild type cell line counter screen (AID 1920065). A digest of the protocol: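 In this agonist-mode screen, ATP is the positive control and DMSO the vehicle. Cells grow 18 h before a 1 h dye incubation at 37 C; signal is taken at Ex/Em 480/540 over 3 min.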
Test [5] is described as follows: p53 small molecule agonists, cell-based qHTS assay with human liver microsomes (AID 1963577). The method, boiled down: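 p53RE-bla reporter cells were pre-incubated 5 h at 37 C, then treated with compounds plus human liver microsomes (0.5 mg/mL final) and NADPH (0.5 mg/mL final) for 16 h at 37 C. Beta-lactamase activity was read by LiveBLAzer fluorescence after 2 h at room temperature.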

The nature of test [6]: p53 small molecule agonists, cell-based qHTS assay with rat liver microsomes (AID 1963578). A digest of the protocol: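 p53RE-bla cells were exposed to compounds together with rat liver microsomes (0.5 mg/mL final) and NADPH (0.5 mg/mL final) for 16 h at 37 C, then read by LiveBLAzer beta-lactamase fluorescence after 2 h at room temperature.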
Test [7] can be described thus: p53 small molecule agonists, cell-based qHTS assay with human liver microsomes: qHTS cell viability counter screen (AID 1963579). Further: nearly all actives have a fitted effect of over 45% in size. Further: potency means the concentration at half of the fitted maximal effect. A digest of the protocol: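 p53RE-bla cells (4,000/well) were pre-incubated 5 h at 37 C, then given compounds in DMSO plus human liver microsomes (0.5 mg/mL final) and NADPH (0.5 mg/mL final) for 16 h at 37 C. Viability was read by CellTiter-Glo luminescence.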

Test [8] is described as follows: p53 small molecule agonists, cell-based qHTS assay with rat liver microsomes: qHTS cell viability counter screen (AID 1963580). Further: nearly all actives have a fitted effect of over 45% in size. The method, boiled down: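 HCT-116 p53RE-bla, 4,000 cells/well, 5 h pre-incubation; cpd + rat liver microsomes 0.5 mg/mL + NADPH 0.5 mg/mL (final); 16 h, 37 C; CellTiter-Glo, 30 min RT; luminescence.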
Test [9] can be described thus: p53 small molecule agonists, cell-based qHTS assay (AID 1963582; active means well fitted activation curve with a large enough effect in the signal ratio in the repeat runs, not every such curve was filed as active; the % refers to the signal ratio). The method, boiled down: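 Agonist activity was scored from beta-lactamase FRET fluorescence in p53RE-bla cells treated 16 h at 37 C with compounds in DMSO, substrate incubation being 2 h at room temperature.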
Test [10] has as its target 5-hydroxytryptamine receptor 2A (Homo sapiens) (UniProt P28223). Nature of the test: 5-hydroxytryptamine receptor 2A (HTR2A) small molecule antagonists, cell-based qHTS assay (AID 1963586). Further: nearly all actives have a fitted effect of over 45% in size. The method, boiled down:
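Antagonist-mode intracellular calcium assay: DOI (4 nM) added after 5 min compound pre-incubation at room temperature to dye-loaded HTR2A-CHO cells. Fluorescence followed for 3 min, sampled every second.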

For test [11] the target is unchanged. Briefly: 5-hydroxytryptamine receptor 2A (HTR2A) small molecule agonists, cell-based qHTS assay (AID 1963587). Further: nearly all actives have a fitted effect of over 30% in size. A digest of the protocol:
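Kinetic calcium-flux fluorescence (2 min, 1 sec intervals) after compound addition in agonist mode. HTR2A-CHO cells were cultured 18 h, then dye-loaded 1 h at 37 C.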

Test [12] deals with Muscarinic acetylcholine receptor M1 (Homo sapiens) (UniProt P11229). Nature of the test: Cholinergic receptor muscarinic 1 (CHRM1) small molecule antagonists, cell-based qHTS assay (AID 1963588). Further: nearly all actives have a fitted effect of over 40% in size. The method, boiled down: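 CHRM1-CHO calcium-flux assay, antagonist mode. Cells were seeded 18 h, dye-loaded 1 h at 37 C and given compound for 5 min at RT, then acetylcholine was added at 50nM. FDSS fluorescence was read 3 min; 15 concentrations, three runs.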

Test [13] has the same target. Briefly: Cholinergic receptor muscarinic 1 (CHRM1) small molecule agonists, cell-based qHTS assay (AID 1963589). Further: nearly all actives have a fitted effect of over 35% in size. The method, boiled down: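 Stable CHRM1-CHO cells (human receptor) were incubated 18 h, dye-loaded for 1 h at 37 C and exposed to test compounds for agonist activity, with calcium-dependent fluorescence followed kinetically.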
Test [14] is described as follows: cAMP Responsive Elements (CRE) small molecule agonists, cell-based qHTS assay (AID 1963590). The method, boiled down:
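FRET-based beta-lactamase readout (LiveBLAzer B/G, 2 h RT) quantified CRE activation in HEK 293T CRE-bla cells after 3 h treatment with DMSO-dissolved compounds.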

Test [15] in a line: cAMP Responsive Elements (CRE) small molecule antagonists, cell-based qHTS assay (AID 1963591; active means well fitted inhibition curve with a large enough effect in the signal ratio in the repeat runs, not every such curve was filed as active; the % refers to the signal ratio). The method, boiled down:
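qHTS in CRE-bla HEK 293T cells: compound in DMSO, then 0.25 uM NKH477 (final), 3 h at 37 °C/5% CO2; beta-lactamase FRET read-out after 2 h substrate incubation.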

Test [16] deals with Beta-2 adrenergic receptor (Homo sapiens) (UniProt P07550). Briefly: Adrenergic beta2 receptor (ADRB2) small molecule agonists, cell-based qHTS assay (AID 1963593).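 Further: CHO cells stably overexpressing human ADRB2.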 A digest of the protocol: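 CHO cells stably over-expressing ADRB2 were plated overnight at 37C, then dosed with compounds plus a stimulation mix containing 100uM IBMX and 25uM Ro-20-1724 for 0.5hr at room temperature. cAMP was measured by HTRF competition, 1hr.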

The target of test [17] is D(2) dopamine receptor (Homo sapiens) (UniProt P14416). Briefly: Dopamine D2 receptor (DRD2) small molecule agonists, cell-based qHTS assay (AID 1963594). Further: nearly all actives have a fitted effect of over 35% in size. A digest of the protocol:
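cAMP accumulation in DRD2-HEK293 cells measured by HTRF after 1 h detection; compounds added 10 min before NKH477 (200nM […]) forskolin-analogue stimulation, 30 min at room temperature, with Ro20-1724 present at 0.1 mM final.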

For test [18] the target is unchanged. Nature of the test: Dopamine D2 receptor (DRD2) small molecule antagonists, cell-based qHTS assay (AID 1963595; active means well fitted inhibition curve with a large enough effect in the signal ratio in the repeat runs, with a control signal flat; the % refers to the signal ratio). The method, boiled down: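 Readout: HTRF cAMP, cAMP-d2 competing with cellular cAMP for anti-cAMP cryptate, read after 1 h. Cells: DRD2-HEK293. Conditions: 0.1 mM Ro20-1724, 12 nM quinpirole, 200 nM NKH477, 30 min RT.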
Test [19] can be described thus: p53 small molecule agonists, cell-based qHTS assay: qHTS cell viability counter screen (AID 1963581). Further: nearly all actives have a fitted effect of over 45% in size. A digest of the protocol: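 Compounds are pinned onto HCT-116 p53RE-bla cells and left 16 h at 37 C. Following the reporter FRET read, ATP is quantified by CellTiter-Glo luminescence after 30 min at room temperature.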
Test [20] deals with Beta-2 adrenergic receptor (Homo sapiens) (UniProt P07550). Briefly: Adrenergic beta2 receptor (ADRB2) small molecule antagonists, cell-based qHTS assay (AID 1963592). Further: series mostly up to about 92 µM; nearly all actives have a fitted effect of over 50% in size. A digest of the protocol:
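Cells (CHO, stable ADRB2 overexpression) incubated 18-20hr at 37C; compounds added from DMSO; agonist mix (1nM isoproterenol, 100uM IBMX, 25uM Ro-20-1724) added; 0.5hr RT; d2-cAMP and anti-cAMP-cryptate added; 1hr RT; 665/615 nm read.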

D(2) dopamine receptor (Homo sapiens), sequence (P14416 whole entry, looked up): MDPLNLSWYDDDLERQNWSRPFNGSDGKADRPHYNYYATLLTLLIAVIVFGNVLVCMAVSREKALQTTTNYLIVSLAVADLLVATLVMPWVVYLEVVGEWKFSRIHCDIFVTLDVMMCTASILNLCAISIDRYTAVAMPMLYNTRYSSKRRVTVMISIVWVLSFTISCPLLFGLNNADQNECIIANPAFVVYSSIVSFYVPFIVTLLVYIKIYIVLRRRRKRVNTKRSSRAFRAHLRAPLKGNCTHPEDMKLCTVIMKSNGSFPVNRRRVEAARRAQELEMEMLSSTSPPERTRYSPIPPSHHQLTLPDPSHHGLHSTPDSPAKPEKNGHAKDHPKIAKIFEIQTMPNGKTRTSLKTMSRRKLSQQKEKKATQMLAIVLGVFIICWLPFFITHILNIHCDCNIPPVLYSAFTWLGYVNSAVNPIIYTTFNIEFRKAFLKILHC
Beta-2 adrenergic receptor (Homo sapiens), sequence (P07550 whole entry, looked up): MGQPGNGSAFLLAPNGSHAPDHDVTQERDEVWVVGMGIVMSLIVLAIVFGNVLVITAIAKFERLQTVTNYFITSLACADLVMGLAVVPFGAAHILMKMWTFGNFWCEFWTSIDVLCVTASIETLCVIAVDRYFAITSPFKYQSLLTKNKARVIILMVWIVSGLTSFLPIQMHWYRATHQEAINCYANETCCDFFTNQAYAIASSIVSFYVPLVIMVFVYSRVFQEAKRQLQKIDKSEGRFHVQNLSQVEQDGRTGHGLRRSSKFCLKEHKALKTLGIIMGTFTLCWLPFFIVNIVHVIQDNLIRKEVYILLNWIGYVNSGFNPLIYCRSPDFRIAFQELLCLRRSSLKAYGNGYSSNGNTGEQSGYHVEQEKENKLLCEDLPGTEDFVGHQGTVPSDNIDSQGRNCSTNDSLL
Muscarinic acetylcholine receptor M1 (Homo sapiens), sequence (P11229 whole entry, looked up): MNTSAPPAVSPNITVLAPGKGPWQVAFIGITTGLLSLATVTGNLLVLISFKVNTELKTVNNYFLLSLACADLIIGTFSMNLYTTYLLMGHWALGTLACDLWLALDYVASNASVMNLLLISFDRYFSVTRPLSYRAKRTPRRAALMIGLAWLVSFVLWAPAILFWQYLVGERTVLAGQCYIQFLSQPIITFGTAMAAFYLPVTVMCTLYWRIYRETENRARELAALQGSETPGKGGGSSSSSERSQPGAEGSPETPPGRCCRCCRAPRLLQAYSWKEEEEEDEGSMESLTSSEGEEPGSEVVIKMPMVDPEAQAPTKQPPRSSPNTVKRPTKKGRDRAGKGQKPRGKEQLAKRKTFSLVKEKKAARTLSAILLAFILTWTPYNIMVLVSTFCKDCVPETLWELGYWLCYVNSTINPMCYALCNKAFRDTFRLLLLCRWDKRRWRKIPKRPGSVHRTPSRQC
5-hydroxytryptamine receptor 2A (Homo sapiens), sequence (P28223 whole entry, looked up): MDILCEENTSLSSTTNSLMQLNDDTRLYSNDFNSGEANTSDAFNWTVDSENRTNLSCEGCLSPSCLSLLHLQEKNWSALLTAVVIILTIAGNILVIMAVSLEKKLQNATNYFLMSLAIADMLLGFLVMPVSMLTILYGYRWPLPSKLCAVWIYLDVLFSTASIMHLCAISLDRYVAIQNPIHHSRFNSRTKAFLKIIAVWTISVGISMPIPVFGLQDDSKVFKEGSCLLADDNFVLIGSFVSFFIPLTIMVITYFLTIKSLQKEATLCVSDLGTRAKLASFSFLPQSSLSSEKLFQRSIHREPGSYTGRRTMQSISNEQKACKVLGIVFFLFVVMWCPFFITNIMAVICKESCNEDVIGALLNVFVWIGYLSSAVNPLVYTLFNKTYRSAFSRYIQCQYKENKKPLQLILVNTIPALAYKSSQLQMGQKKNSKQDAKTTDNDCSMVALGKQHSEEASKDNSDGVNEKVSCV
KiSS-1 receptor (Homo sapiens), sequence (Q969F8 whole entry, looked up): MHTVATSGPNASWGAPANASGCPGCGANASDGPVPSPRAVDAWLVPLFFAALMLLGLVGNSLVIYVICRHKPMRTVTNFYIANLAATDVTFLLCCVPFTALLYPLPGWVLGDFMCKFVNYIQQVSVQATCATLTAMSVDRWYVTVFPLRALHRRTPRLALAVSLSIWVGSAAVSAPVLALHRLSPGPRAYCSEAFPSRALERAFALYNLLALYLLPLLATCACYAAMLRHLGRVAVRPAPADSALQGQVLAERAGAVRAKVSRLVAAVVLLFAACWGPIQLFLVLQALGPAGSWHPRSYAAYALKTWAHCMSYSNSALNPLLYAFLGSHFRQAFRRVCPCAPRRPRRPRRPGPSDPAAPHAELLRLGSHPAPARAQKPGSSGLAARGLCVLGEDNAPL
Gonadotropin-releasing hormone receptor (Homo sapiens), sequence (P30968 whole entry, looked up): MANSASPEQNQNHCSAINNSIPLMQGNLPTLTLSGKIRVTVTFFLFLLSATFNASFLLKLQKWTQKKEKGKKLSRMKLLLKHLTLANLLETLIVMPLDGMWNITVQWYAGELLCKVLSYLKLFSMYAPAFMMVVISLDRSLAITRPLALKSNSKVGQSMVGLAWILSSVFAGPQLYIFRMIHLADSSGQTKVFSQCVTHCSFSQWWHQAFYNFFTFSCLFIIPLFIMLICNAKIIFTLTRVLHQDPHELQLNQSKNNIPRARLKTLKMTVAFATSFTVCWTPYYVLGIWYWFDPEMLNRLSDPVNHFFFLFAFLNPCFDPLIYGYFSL

With `COC(=O)OC`, the Potency entry in [1], in [2], in test [3], in test [4], in [5] and in test [6] was “inactive” in each case. Also, the Potency entry in test [7], in test [8], in test [9], in test [10], in test [11] and in test [12] was “inactive” each time. In addition, the Potency result in test [13], in test [14], in [15], in [16], in test [17] and in test [18] was “inactive” throughout.
Consider `Cc1c(C(=O)c2c[nH]n(C)c2=O)ccc(S(C)(=O)=O)c1C1=NOCC1`, for which the Potency entry in [1], in test [2], in test [3], in test [4], in test [6] and in test [7] was “inactive” in each case. The Potency result in test [8], in [19], in test [9], in [10], in [11] and in test [12] was “inactive” in each case. Besides, the Potency entry in test [13], in test [14], in test [15], in test [20], in test [16] and in [17] was “inactive” each time. Moreover, the Potency result in test [18] was “inactive”.
Take `CCN(CC)CCOc1ccc(/C(=C(\Cl)c2ccccc2)c2ccccc2)cc1`: the Potency in [1] is 22.1 µM (active) and 29.8 µM (active); in [7], 33.1 µM (active) and inactive. The Potency result in test [2], in test [3], in [4], in [8], in [19] and in test [17] was “inactive” in each case.
`CN1CCOCC1`: the Potency result in test [1], in test [2], in [3], in [4], in [5] and in test [6] was “inactive” each time. Further, the Potency entry in test [8], in [19], in test [9], in [10], in test [11] and in test [12] was “inactive” in each case. Also, the Potency result in test [13], in test [14], in [15], in test [20], in test [16] and in test [17] was “inactive” each time. Besides, the Potency result in test [18] is “inactive”.
`COc1ccccc1C=O`: the Potency entry in test [1], in test [2], in test [3], in [4], in test [5] and in test [6] was “inactive” in each case. Also, the Potency entry in [7], in test [8], in [9], in [10], in test [11] and in test [12] was “inactive” in each case. The Potency result in test [13], in test [14], in [15], in test [20], in [17] and in [18] was “inactive” throughout.
As for `CC(C)(C)CC(C)(C)c1ccc(O)c(-n2nc3ccccc3n2)c1`, the Potency in test [1] was 48.6 µM (active). The Potency entry in test [2], in test [3], in test [4], in [5], in test [6] and in [8] was “inactive” throughout. Moreover, the Potency entry in test [19], in [9], in test [10], in [11], in test [12] and in test [13] was “inactive” each time. The Potency entry in test [14], in test [15], in [20], in test [16], in test [17] and in test [18] was “inactive” in each case.
`CN1C(CCl)Nc2cc(Cl)c(S(N)(=O)=O)cc2S1(=O)=O` (stereo unspecified): the Potency result in test [1], in test [2], in test [3], in [4], in [5] and in test [6] was “inactive” throughout. The Potency result in test [8], in [19], in test [9], in test [10], in test [11] and in test [12] was “inactive” in each case. Moreover, the Potency result in [13], in test [15], in [20], in test [17] and in [18] was “inactive” each time.
In the case of `c1ccc2ncccc2c1`, the Potency entry in test [1], in test [2], in [3], in test [4], in [6] and in test [7] was “inactive” throughout. For the same molecule, the Potency entry in test [8], in [19], in test [9], in test [10], in test [11] and in test [12] was “inactive” in each case. Further, the Potency entry in test [13], in test [14], in [15], in test [20], in test [17] and in [18] was “inactive” throughout.
